According to PubChem BioAssay:
Values joined by “and” are separate entries in the source; they are usually repeats but may differ in a detail not shown here. Equal values may be shown once. Active and inactive are the calls of the source. Rule as the data show it: active = inhibition above about 80%; inactive = the rest.

Test: growth inhibition, MDA-MB-436, cell-based, BGB or cisplatin combos, synergistic combos for chromothripsis tumors (AID 1671458);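 also: cells exposed for 96 hours; 0% = vehicle DMSO and 100% = killing by high DMSO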
Details: MDA-MB-436 breast carcinoma growth inhibition, drug combinations; measured here: cisplatin combination; at 0.5 µM; stronger effect = higher value
For COc1cc([C@@H]2c3cc4c(cc3[C@@H](O[C@@H]3O[C@@H]5CO[C@@H](c6cccs6)O[C@H]5[C@H](O)[C@H]3O)[C@H]3COC(=O)[C@H]23)OCO4)cc(OC)c1O, the inhibition was 49.6% and 58.2%.
N=c1ccn2c(n1)O[C@H]1[C@H](O)[C@@H](CO)O[C@H]12 showed an inhibition of 0.616%.
For COc1cc(NS(C)(=O)=O)ccc1Nc1c2ccccc2nc2ccccc12, the inhibition was 41.4% and 47.1%.

Same assay, conditions: MDA-MB-436 breast carcinoma growth inhibition, drug combinations; measured here: cisplatin combination; at 5 µM; stronger effect = higher value
In the case of COc1cc([C@@H]2c3cc4c(cc3[C@@H](O[C@@H]3O[C@@H]5CO[C@@H](c6cccs6)O[C@H]5[C@H](O)[C@H]3O)[C@H]3COC(=O)[C@H]23)OCO4)cc(OC)c1O, the inhibition is reported as 83.3% and 88.6%.
N=c1ccn2c(n1)O[C@H]1[C@H](O)[C@@H](CO)O[C@H]12 showed an inhibition of 57.3%.
With COc1cc(NS(C)(=O)=O)ccc1Nc1c2ccccc2nc2ccccc12 the inhibition was 67.1% and 66.9%.

Test: UWB1.289_BRCA1 ovarian cancer growth, cell-based, BGB or cisplatin combinations (AID 1671459)
Details: UWB1.289 BRCA1 ovarian carcinoma, drug combinations, BGB combination, concentration series, at 5 µM, stronger effect = higher value
With COc1cc([C@@H]2c3cc4c(cc3[C@@H](O[C@@H]3O[C@@H]5CO[C@@H](c6cccs6)O[C@H]5[C@H](O)[C@H]3O)[C@H]3COC(=O)[C@H]23)OCO4)cc(OC)c1O the inhibition was 94.5% and 109%.
Work on N=c1ccn2c(n1)O[C@H]1[C@H](O)[C@@H](CO)O[C@H]12 yielded an inhibition of 22.3%.
For COc1cc(NS(C)(=O)=O)ccc1Nc1c2ccccc2nc2ccccc12, the inhibition was 79.6% and 77.5%.

Same assay, conditions: UWB1.289 BRCA1 ovarian carcinoma, drug combinations, at 0.5 µM, stronger effect = higher value
In the case of COc1cc([C@@H]2c3cc4c(cc3[C@@H](O[C@@H]3O[C@@H]5CO[C@@H](c6cccs6)O[C@H]5[C@H](O)[C@H]3O)[C@H]3COC(=O)[C@H]23)OCO4)cc(OC)c1O, the inhibition is reported as 16.2% (inactive) and 36.5% (inactive).
With N=c1ccn2c(n1)O[C@H]1[C@H](O)[C@@H](CO)O[C@H]12 the inhibition was 7.05% (inactive).
For COc1cc(NS(C)(=O)=O)ccc1Nc1c2ccccc2nc2ccccc12, the inhibition was 31% (inactive) and 27.1% (inactive).

Same assay, conditions: UWB1.289 BRCA1 ovarian carcinoma, drug combinations, cisplatin combination, concentration series, at 5 µM, stronger effect = higher value
With COc1cc([C@@H]2c3cc4c(cc3[C@@H](O[C@@H]3O[C@@H]5CO[C@@H](c6cccs6)O[C@H]5[C@H](O)[C@H]3O)[C@H]3COC(=O)[C@H]23)OCO4)cc(OC)c1O the inhibition was 117% and 124%.
Work on N=c1ccn2c(n1)O[C@H]1[C@H](O)[C@@H](CO)O[C@H]12 yielded an inhibition of 41.2%.
With COc1cc(NS(C)(=O)=O)ccc1Nc1c2ccccc2nc2ccccc12 the inhibition was 109% and 107%.

Test: drug combination toxicity in non-malignant astrocytes – cell-based, BGB or cisplatin IC20 combos, cytotoxicity control for chromothriptic childhood tumor combination screen (AID 1671460);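 also: cells exposed to compounds for 96 hours before viability readout; 0% = vehicle and 100% = killing control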
Details: Human astrocytes, viability inhibition, drug combinations; at 0.5 µM; stronger effect = higher value
With COc1cc([C@@H]2c3cc4c(cc3[C@@H](O[C@@H]3O[C@@H]5CO[C@@H](c6cccs6)O[C@H]5[C@H](O)[C@H]3O)[C@H]3COC(=O)[C@H]23)OCO4)cc(OC)c1O the inhibition was 47.8% (inactive) and 52.6% (inactive).
For N=c1ccn2c(n1)O[C@H]1[C@H](O)[C@@H](CO)O[C@H]12, the inhibition was 27.9% (inactive).
With COc1cc(NS(C)(=O)=O)ccc1Nc1c2ccccc2nc2ccccc12 the inhibition was 47.7% (inactive) and 54% (inactive).

Same assay, conditions: Human astrocytes, viability inhibition, drug combinations; measured here: combo with BGB IC20; at 0.5 µM; stronger effect = higher value
In the case of COc1cc([C@@H]2c3cc4c(cc3[C@@H](O[C@@H]3O[C@@H]5CO[C@@H](c6cccs6)O[C@H]5[C@H](O)[C@H]3O)[C@H]3COC(=O)[C@H]23)OCO4)cc(OC)c1O, the inhibition is reported as 42.5% and 54.3%.
N=c1ccn2c(n1)O[C@H]1[C@H](O)[C@@H](CO)O[C@H]12 showed an inhibition of 22.9%.
With COc1cc(NS(C)(=O)=O)ccc1Nc1c2ccccc2nc2ccccc12 the inhibition was 46.6% and 56.1%.

Same assay, conditions: Human astrocytes, viability inhibition, drug combinations; measured here: combo with cisplatin IC20; at 0.5 µM; stronger effect = higher value
With COc1cc([C@@H]2c3cc4c(cc3[C@@H](O[C@@H]3O[C@@H]5CO[C@@H](c6cccs6)O[C@H]5[C@H](O)[C@H]3O)[C@H]3COC(=O)[C@H]23)OCO4)cc(OC)c1O the inhibition was 28% and 33.1%.
For N=c1ccn2c(n1)O[C@H]1[C@H](O)[C@@H](CO)O[C@H]12, the inhibition was 18.2%.
In the case of COc1cc(NS(C)(=O)=O)ccc1Nc1c2ccccc2nc2ccccc12, the inhibition is reported as 26.6% and 33.1%.

Test: BT084 cell growth, single and combined drugs, ICGC_MB145, cisplatin and BGB IC40 combos (AID 1671461);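 also: cells exposed to drugs for 96 hours; 0% = vehicle DMSO and 100% = high DMSO full killing control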
Details: BT084 medulloblastoma cells, drug combinations, at 0.5 µM, stronger effect = higher value
For COc1cc([C@@H]2c3cc4c(cc3[C@@H](O[C@@H]3O[C@@H]5CO[C@@H](c6cccs6)O[C@H]5[C@H](O)[C@H]3O)[C@H]3COC(=O)[C@H]23)OCO4)cc(OC)c1O, the inhibition was -19.6% (inactive) and -7.59% (inactive).
For N=c1ccn2c(n1)O[C@H]1[C@H](O)[C@@H](CO)O[C@H]12, the inhibition was -29.7% (inactive).
With COc1cc(NS(C)(=O)=O)ccc1Nc1c2ccccc2nc2ccccc12 the inhibition was -11.3% (inactive) and -37.4% (inactive).

Same assay, conditions: BT084 medulloblastoma cells, drug combinations, cisplatin combination, at 0.5 µM, stronger effect = higher value
With COc1cc([C@@H]2c3cc4c(cc3[C@@H](O[C@@H]3O[C@@H]5CO[C@@H](c6cccs6)O[C@H]5[C@H](O)[C@H]3O)[C@H]3COC(=O)[C@H]23)OCO4)cc(OC)c1O the inhibition was 12.3% and 2.14%.
For N=c1ccn2c(n1)O[C@H]1[C@H](O)[C@@H](CO)O[C@H]12, the inhibition was 2.2%.
With COc1cc(NS(C)(=O)=O)ccc1Nc1c2ccccc2nc2ccccc12 the inhibition was -2.36% and -21.2%.

Same assay, conditions: BT084 medulloblastoma cells, drug combinations, cisplatin combination, at 5 µM, stronger effect = higher value
In the case of COc1cc([C@@H]2c3cc4c(cc3[C@@H](O[C@@H]3O[C@@H]5CO[C@@H](c6cccs6)O[C@H]5[C@H](O)[C@H]3O)[C@H]3COC(=O)[C@H]23)OCO4)cc(OC)c1O, the inhibition is reported as 27.6% and 23.9%.
N=c1ccn2c(n1)O[C@H]1[C@H](O)[C@@H](CO)O[C@H]12 showed an inhibition of 58.5%.
For COc1cc(NS(C)(=O)=O)ccc1Nc1c2ccccc2nc2ccccc12, the inhibition was 23.7% and 15.2%.
